Screen size: about 48,000 compounds; about 13,000 (27%) showed an effect of 50% or more. This is one part of the list.
Tested on: Wolbachia pipientis
Assay: Anti-Wolbachia Cell-Based Screen
Assay type: functional
Parameters: scale not given: in the data most compounds retested in dose-response had high values
Details: 5 µM

Compound | Percent Effect
CCn1cnnc1CNc1nc(C)nc2scc(CC(C)C)c12 | 122.4%
CCc1cc(O)nc(C2CCCN(Cc3ccncc3)C2)n1 (stereo unspecified) | 119.5%
O=C(NC1CC1)C1CNCCN1C(=O)COc1ccc2c(c1)OCO2 (stereo unspecified) | 8.797%
COc1ccccc1-c1nccnc1C1CCN(C(C)=O)CC1 | 137.3%
O=C(NCc1cn2c(n1)CN(Cc1nccs1)CC2)C1CCC1.O=C(O)C(F)(F)F | -3.871%
COCCNc1c(-c2ccc(C)cc2)c(=O)c1=O | 115.7%
Cc1ccc2cc(C3(O)CCN(C(=O)[C@@H]4CCCCN4)CC3)ccc2n1 | -9.232%
CN1CCN([C@@H]2CCN(C3CCOC3)[C@H]2Cc2cnn(C)c2)CC1.O=C(O)C(F)(F)F.O=C(O)C(F)(F)F.O=C(O)C(F)(F)F (stereo partly specified) | -5.901%
Cc1ccc(CN2CCn3c(COc4cccnc4)cnc3C2C)o1.O=C(O)C(F)(F)F.O=C(O)C(F)(F)F (stereo unspecified) | 105.5%
Cc1nc2ccccc2nc1CN(C)C1CCCN(c2cccnn2)C1 (stereo unspecified) | 3.642%
O=C(NC(CO)CO)c1coc(COc2cccc(F)c2)n1 | 9.537%
CN(CCc1nc(-c2cccc(Cl)c2)no1)CCn1cccn1 | 14.68%
COc1cc(CN(C)C(=O)NCCC(=O)NC2CCCC2)ccc1SC | -22.89%
COc1ccccc1OCC(=O)NS(=O)(=O)c1ccccc1F | -1.762%
COCC(C)NC(=O)CCCn1cnc2ccccc2c1=O (stereo unspecified) | 133.1%
Cc1nn(C)cc1C(=O)N1CCC(CSc2ccccc2)C1 (stereo unspecified) | -5%
O=C(NCCN1CCOCC1)N1CCN(c2ccccc2)CC1 | -9.765%
O=C(O)C(F)(F)F.O=C(O)C(F)(F)F.c1cncc(OCC2CN(Cc3nccs3)Cc3nccn3C2)c1 (stereo unspecified) | 104%
O=C(O)[C@@H]1CN(Cc2ccc3nsnc3c2)C[C@H]1c1ccncc1 | 20.11%
Cc1ccc2c(n1)N(CCN(C)C)CCN(C(=O)c1ccsc1)C2 | -6.316%
CC(C)Oc1cccc(C(=O)C2CCCN(C(=O)c3ccoc3)C2)c1 (stereo unspecified) | 9.263%
CCOC(=O)C1CCN(C(=O)c2cc(F)ccc2-n2cnnn2)CC1 | 122.3%
Cc1nc(CN2CCC3(CC2)CCN(C(=O)c2cscn2)C3)cs1.O=C(O)C(F)(F)F | -22.9%
C1CCC(NCC2(N3CCOCC3)CCSC2)C1 (stereo unspecified) | -110.3%
Cc1ccc(CC(=O)N2CCC(Nc3ccc(C)nn3)CC2)cn1 | 105.9%
O=C(c1cccc(O)c1)N1CCN(Cc2nnc(C3CCC3)o2)CC1 | 6.828%

Compound | Percent Effect
O=C1CC(NCc2ccc(OC(F)F)cc2)CN1Cc1cccc(F)c1 (stereo unspecified) | 2.286%
CC(=O)NCC(=O)N1Cc2nccn2CC(CN2CCCC2=O)C1 (stereo unspecified) | 14.08%
CC(C)c1noc(CN2CCN(C(=O)c3cccc(F)c3)CC2)n1 | 101.9%
O=C(NCCc1ccccc1)C1CCC(Cn2cnnn2)CC1 (stereo unspecified) | 3.007%
O=C(CN1CCN(c2ccnc3c(F)ccc(F)c23)CC1)N1CCCC1 | -6.623%
O=C1NCCN1C1CCN(Cc2coc(-c3ccc(F)cc3)n2)CC1 | 91.35%
c1ccc2oc(NC3CCCN(Cc4noc(C5CC5)n4)C3)nc2c1 (stereo unspecified) | 2.188%
COc1cccc(CCNC(=O)c2ccc(=O)n(C)c2)c1 | 11.31%
O=C(NC1CC1)c1ccc(SCc2cscn2)cc1 | -37.4%
CCc1nnc(Nc2cc(C)nc(C3CCN(c4ncccn4)C3)n2)s1 (stereo unspecified) | 164.2%
CCOc1cccc(NC(=O)c2cnc(C)cn2)n1 | 87.8%
CCCn1cc(NC(=O)c2cccc(CN3CC[C@H](O)C3)c2)nn1 | 12.98%
Cc1nc(CN2CCC(CNC(=O)NCCC3CCC3)CC2)oc1C | -2e-14%
CC(=O)N1CCCC(Cc2cncc(Br)c2)CC1 (stereo unspecified) | -3.498%
Cc1cnn(CCNC(C)C(=O)Nc2ccc(Cl)cn2)c1 (stereo unspecified) | -21.66%
COCCN(C)C[C@@H]1CN(C(=O)c2c(F)ccc(OC)c2F)C[C@@H]1CO | -13.51%
CN1CCN(C[C@H]2CC[C@@H](Cc3ccc4c(c3)OCO4)O2)CC1 | 5.044%
CC(C(=O)N1CCCC1)S(=O)(=O)Cc1nc(C(C)(C)C)no1 (stereo unspecified) | 0.9098%
CC(C)c1ncncc1C(=O)N1CCN(Cc2cccnc2)CC1 | 115.2%
Cc1ccc(OCCC(=O)NC(C)c2ccncc2)cc1 (stereo unspecified) | -14.45%
Cc1nc(N)sc1C(=O)N1CCCC(COc2ccc(F)cc2)C1 (stereo unspecified) | -20.41%
Cc1ccc(C(=O)N2C[C@@H]3C[C@@H](c4nnc(C5CC5)o4)O[C@@H]3C2)s1 | -0.8808%
CO[C@@H]1CCN(S(=O)(=O)c2cccs2)[C@H]1Cc1ccccc1 | 7.736%
Cc1ccc(CNC(=O)NCC(=O)NC(C)(C)C)c(N2CCCC2)c1 | 2.082%
CCN1CCN(C[C@H]2CC[C@@H](Cc3ccc4c(c3)OCO4)O2)CC1 | 15.13%
Cc1ccc(CNC(=O)Cn2ncc3c2c(C)nn3C)cc1 | 2.775%

Compound | Percent Effect
COCCN(C)C[C@@H]1CN(C(=O)c2ccc(SC)cc2)C[C@@H]1CO | 113.3%
CC(=O)c1c(C)nn(CC(=O)Nc2ccc(F)cc2)c1C | 6.274%
Cc1nc(N2CCCC2)nc2c1CCN(C(=O)CC1CC1)CC2 | 43.96%
Cn1ncc2c(N3CCC(CCO)CC3)nc(C(C)(C)C)nc21 | -3.712%
O=C(O)C(F)(F)F.O=C(c1ccsc1)N1C[C@H]2CN(Cc3cccnc3)C(=O)[C@H]2C1 | -7.854%
O=C(NC1CC1)C1CCCN(c2cccc(C(F)(F)F)n2)C1 (stereo unspecified) | -13%
Cc1cc(C(=O)N2CCOC[C@H](Oc3cnccn3)C2)c(C(F)(F)F)o1 | 1.166%
CC(C)(C)CN1CC(O)CN(C(=O)c2cccc(C(F)(F)F)c2)CC1=O (stereo unspecified) | 85.94%
Cc1ccccc1CC(C)(C)NC(=O)CCOc1cccc(C(N)=O)c1 | -6.35%
COc1cccc(OC)c1-c1ccnc2cc(CC(=O)NC3CC3)nn12 | 130.6%
COc1ccccc1OCCNC(=O)N1CCC(n2cncn2)CC1 | 92.74%
CN(Cc1ccsc1)Cc1nc(-c2ccncc2)no1 | -1.44%
CC(CN1CCOCC1)NCC1CCN(c2cnn(C)c(=O)c2)CC1 (stereo unspecified) | -0.8467%
Cn1ccc2cc(C(=O)N3CCOCC3)ccc21 | -3.73%
CCN(c1ccc(C(=O)N2CCCC2)cc1)S(=O)(=O)CC | -7.72%
Cc1nc(-c2ccc(F)cc2)nc2c1CCN(C(=O)CN(C)C)CC2 | 3.588%
CCOc1cc(=O)n2c(c1C(=O)OCc1ccc(F)cc1)CCCC2 | 95.56%
O=C(O)C(F)(F)F.O=C1CC2(CNCCN(C(=O)Nc3ccccc3)C2)CN1 (stereo unspecified) | -25.05%
c1cncc(NCCNC2CSCCSC2)c1 | 16.15%
COCCS(=O)(=O)N1CCN(c2cccc(O)c2)CC1 | 9.959%
CSCc1ccc(N2CCC(C(O)Cc3ccccc3)CC2)nc1 (stereo unspecified) | 26.16%
c1ncn(CC2CCCN(Cc3noc(C4CC4)n3)C2)n1 (stereo unspecified) | 115%
CCOc1ccc(CC(=O)Nc2cnccc2SCCCO)cc1 | 9.652%
COc1ccc(C2(c3nc(-c4cnn(C)c4)no3)CCOCC2)cc1 | -8.889%

— ChEMBL document CHEMBL3988442, “University of Dundee, Small-Polar-MMV Screening Library” (2021)
